PubChem BioAssay AID504333 (National Center for Advancing Translational Sciences (NCATS), 2011)
Hit rate of the full screen: of about 360,000 compounds, about 16,000 (4.4%) were called active. Roughly 9% stayed inconclusive and do not appear here. The call rests on the fitted dose curve; in most records, active means well fitted inhibition curve with a large enough effect; inconclusive means small, poorly fitted or top-dose-only effect; inactive means no such curve, though single readings can be large or run the other way. Only a selection was taken, and actives are over-represented in it overall.

Target: Bromodomain adjacent to zinc finger domain protein 2B (Homo sapiens) (UniProt Q9UIF8)
Sequence (Q9UIF8 whole entry, looked up, the tested form may be a part): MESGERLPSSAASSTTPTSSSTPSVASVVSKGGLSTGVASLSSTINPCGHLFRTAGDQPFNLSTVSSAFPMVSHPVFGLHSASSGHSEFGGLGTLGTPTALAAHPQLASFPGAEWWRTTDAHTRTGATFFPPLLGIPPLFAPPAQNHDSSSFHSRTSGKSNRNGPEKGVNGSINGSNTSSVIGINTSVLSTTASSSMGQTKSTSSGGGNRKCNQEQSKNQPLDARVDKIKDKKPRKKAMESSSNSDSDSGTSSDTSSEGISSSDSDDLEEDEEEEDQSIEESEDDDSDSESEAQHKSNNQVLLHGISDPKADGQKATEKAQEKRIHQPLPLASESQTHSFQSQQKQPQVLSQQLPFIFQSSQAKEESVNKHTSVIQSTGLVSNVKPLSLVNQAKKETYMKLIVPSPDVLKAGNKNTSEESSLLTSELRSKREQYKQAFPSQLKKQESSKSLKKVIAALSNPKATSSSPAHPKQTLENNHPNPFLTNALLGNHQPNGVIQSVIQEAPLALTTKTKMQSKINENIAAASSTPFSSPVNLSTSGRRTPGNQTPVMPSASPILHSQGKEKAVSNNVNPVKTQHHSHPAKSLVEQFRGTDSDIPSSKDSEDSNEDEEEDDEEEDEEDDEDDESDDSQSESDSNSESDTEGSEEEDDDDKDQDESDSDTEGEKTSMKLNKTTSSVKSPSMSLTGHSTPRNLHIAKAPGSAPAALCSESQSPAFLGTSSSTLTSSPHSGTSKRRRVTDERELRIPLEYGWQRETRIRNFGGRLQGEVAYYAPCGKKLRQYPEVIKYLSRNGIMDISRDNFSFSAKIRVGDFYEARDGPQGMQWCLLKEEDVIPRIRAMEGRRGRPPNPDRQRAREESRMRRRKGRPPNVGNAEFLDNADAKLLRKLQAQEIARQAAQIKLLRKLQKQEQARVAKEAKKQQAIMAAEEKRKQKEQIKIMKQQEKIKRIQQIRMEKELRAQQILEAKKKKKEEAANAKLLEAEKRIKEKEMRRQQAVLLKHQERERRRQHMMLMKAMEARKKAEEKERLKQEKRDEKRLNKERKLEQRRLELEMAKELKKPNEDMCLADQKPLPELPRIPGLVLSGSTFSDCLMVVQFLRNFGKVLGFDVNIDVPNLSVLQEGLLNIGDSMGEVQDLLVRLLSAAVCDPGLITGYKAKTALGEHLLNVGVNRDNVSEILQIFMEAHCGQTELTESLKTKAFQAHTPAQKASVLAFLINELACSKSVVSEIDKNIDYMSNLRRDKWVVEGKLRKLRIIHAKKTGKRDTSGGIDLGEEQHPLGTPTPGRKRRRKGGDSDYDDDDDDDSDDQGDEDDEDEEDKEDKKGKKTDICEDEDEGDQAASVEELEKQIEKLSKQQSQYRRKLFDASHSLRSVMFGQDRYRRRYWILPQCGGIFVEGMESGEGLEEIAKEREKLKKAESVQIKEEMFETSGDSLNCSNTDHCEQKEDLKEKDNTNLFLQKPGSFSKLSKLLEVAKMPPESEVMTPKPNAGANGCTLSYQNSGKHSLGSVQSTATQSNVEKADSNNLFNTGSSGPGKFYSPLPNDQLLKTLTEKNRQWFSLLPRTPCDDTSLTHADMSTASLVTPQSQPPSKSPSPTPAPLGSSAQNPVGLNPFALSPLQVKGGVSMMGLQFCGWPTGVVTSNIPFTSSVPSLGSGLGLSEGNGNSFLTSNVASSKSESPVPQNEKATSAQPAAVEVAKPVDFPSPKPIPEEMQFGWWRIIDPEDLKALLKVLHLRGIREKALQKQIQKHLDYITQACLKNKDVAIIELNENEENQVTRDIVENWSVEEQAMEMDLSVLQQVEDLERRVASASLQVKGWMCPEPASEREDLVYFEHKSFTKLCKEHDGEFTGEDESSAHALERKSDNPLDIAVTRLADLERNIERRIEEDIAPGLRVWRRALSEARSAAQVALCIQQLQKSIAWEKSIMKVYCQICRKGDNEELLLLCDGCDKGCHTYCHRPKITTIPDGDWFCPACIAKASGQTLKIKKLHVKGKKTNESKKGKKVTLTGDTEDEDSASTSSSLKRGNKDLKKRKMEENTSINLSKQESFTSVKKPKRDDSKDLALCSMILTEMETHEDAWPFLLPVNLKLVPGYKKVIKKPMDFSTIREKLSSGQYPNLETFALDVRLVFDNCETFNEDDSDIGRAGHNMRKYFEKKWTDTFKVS
Assay: qHTS Assay for Inhibitors of BAZ2B; further: nearly all actives have a fitted effect of over 60% in size
Settings: AlphaScreen BAZ2B-H3K14Ac peptide displacement; series mostly up to 114 µM; activity change, negative = inhibition: at the top concentration
Procedure, shortened: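 AlphaScreen displacement of biotin-H3(5-23)K14Ac peptide (50 nM final) from BAZ2B (50 nM final) in PBS pH 7.4, 0.01% Tween-20; complex preformed 30 min RT, then compounds (top 110 uM) 30 min RT, beads 20 min dark.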
On the % scale 0 is the no-effect control and ±100 the full control effect; potency means the concentration at half of the fitted maximal effect.

Row | Structure (SMILES) | Potency | activity change, negative = inhibition
1 | O/N=C1\CC2(Cc3nonc31)OCCO2 | – | 11.3% (inactive)
2 | O=C(NCCc1c[nH]c2ccccc12)c1cccc(Br)c1 | – | -24.7% (inactive)
3 | CCOC(=O)c1cc2c(=O)n3ccccc3nc2n(Cc2ccco2)c1=NC(=O)c1ccc(F)cc1 | – | 3.83% (inactive)
4 | Cc1cccc(N2CCN(c3c(CN4CCCC4)c(=O)oc4ccccc34)CC2)c1C | – | -9.79% (inactive)
5 | CCS(=O)(=O)c1ncc(N(Cc2ccc(F)cc2)Cc2ccco2)c(C(=O)Nc2cc(C)ccc2C)n1 | – | -1.24% (inactive)
6 | Cc1cc(NC(=O)CSc2nnc(-c3ccc(Cl)s3)o2)no1 | 39.8 µM (active) | –
7 | O=C(c1ccc(Br)cc1)N(Cc1cccs1)c1ccc(F)cc1 | inactive | –
8 | COc1ccc(-c2cc(-c3nc(-c4cc(OC)c(OC)c(OC)c4)no3)[nH]n2)c(OC)c1 | – | -1.15% (inactive)
9 | COc1ccc(CC(=O)Nc2nc3n(n2)C(c2ccccc2)CC(=O)N3)cc1OC (stereo not drawn) | – | -28.7% (inactive)
10 | Cc1cc(/C=N/Nc2ccc([N+](=O)[O-])cn2)c(C)n1-c1cccc(C(=O)O)c1 | 44.7 µM (active) | –
11 | COc1cccc(NC(=O)CN2CCN(c3nc(-c4cccc(OC)c4)cs3)CC2)c1 | – | -10.8% (inactive)
12 | O=C(O)c1ccc(N/N=C/c2cn(-c3ccccc3)nc2-c2cccs2)cc1 | 79.4 µM (active) | –
13 | CCCC(=O)Nc1ccc(NC(=O)c2sc3ccccc3c2Cl)cc1 | – | -3.87% (inactive)
14 | CCCS(=O)(=O)c1c(Nc2ccccc2C)sc(C(=O)c2ccccc2)c1N | – | -30.6% (inactive)
15 | Cc1ccc(Cn2c(CCCNC(=O)C3CCCCC3)nc3ccccc32)cc1 | – | -12.3% (inactive)
16 | O=C(CSCc1cnn(-c2ccccc2)c1-n1cccc1)NCc1ccccc1Br | – | -3.98% (inactive)
17 | CC1=NN(Cc2ccccc2)C(=O)/C1=C/c1ccc(N(C)C)cc1 | 2 µM (active) | –
18 | O=C(CCCN1C(=O)/C(=C\c2ccco2)SC1=S)Nc1cccc2ccccc12 | 44.7 µM (active) | –
19 | COc1ccccc1-c1nnc(C2CCN(C(=O)c3ccc(Cl)cc3)CC2)o1 | – | -15% (inactive)
20 | CCn1cc2nc(SCc3cccc(F)c3)n(CCc3ccccc3)c(=O)c2n1 | – | 2.73% (inactive)
21 | COc1ccc(-c2nnc3n2CCCCC3)cc1 | – | 0.531% (inactive)
22 | CCC(=O)Nc1ccc2nc(SCC(=O)N3CCc4ccccc43)sc2c1 | – | -26.5% (inactive)
23 | COc1cc(/C=C2/C(=O)NN(c3cccc(Cl)c3)C2=O)cc(Br)c1O | 39.8 µM (active) | –
24 | CC1CC(C)(C)NC(=S)N1CCC(=O)N1CCN(Cc2ccccc2)CC1 (stereo not drawn) | – | -0.357% (inactive)
25 | CCN1CCN(C(c2cccnc2)c2cc(Cl)c3cccnc3c2O)CC1 (stereo not drawn) | 11.2 µM (active) | –

Row | Structure (SMILES) | Potency | activity change, negative = inhibition
26 | CCOc1cccc2c1N[C@@H](c1ccc(C(=O)O)cc1)[C@H]1CC=C[C@@H]21 | 15.8 µM (active) | –
27 | Fc1ccc(CN2CCc3nc(Nc4ccccc4)ncc3C2)cc1F | – | -24.7% (inactive)
28 | Cc1cccc(CCNC(=O)c2ccc3c(c2)nc2n3CCC(C)C2)c1 (stereo not drawn) | – | 1.78% (inactive)
29 | Cc1cc(C)cc(NS(=O)(=O)c2cc3c(cc2C)NC(=O)CO3)c1 | – | -32.2% (inactive)
30 | CSc1ccc(CCNC(=O)c2ccc3c(c2)nc2n3CCOC2)cc1 | – | 4.23% (inactive)
31 | COc1ccc(Cl)cc1NC(=O)CCS(=O)(=O)c1ccc(Br)cc1 | 8.91 µM (active) | –
32 | CN(C)CCCn1c(SCc2ccc(Cl)cc2)nnc1-c1ccncc1 | 56.2 µM (active) | –
33 | CCCn1c(=N)c(C(=O)NCc2ccccc2)cc2c(=O)n3cccc(C)c3nc21 | – | 10.7% (inactive)
34 | Cc1cc2c(cc1C)C(c1cccc(OC(C)C)c1)CC(=O)N2 (stereo not drawn) | – | -1.89% (inactive)
35 | Cc1ccc(OCCSc2nc(C)c(Cc3ccccc3)c(=O)[nH]2)cc1 | – | -2.49% (inactive)
36 | C#CCN(N(C)c1ncc(C(F)(F)F)cc1Cl)S(=O)(=O)c1ccc2ccccc2c1 | – | 3.53% (inactive)
37 | CC(=O)n1c(C=Nc2ccccc2)c(O)c2ccccc21 | – | 34.9% (inactive)
38 | Cc1ccc(CN(C(=O)c2ccccc2[N+](=O)[O-])c2ccccn2)cc1 | – | -24.1% (inactive)
39 | Cc1c(C)c(C)c(S(=O)(=O)NCCc2ccccn2)c(C)c1C | – | -3.43% (inactive)
40 | O=C(Nc1nc2c(s1)CCCC2)c1ccccc1F | – | -17.9% (inactive)
41 | Cc1cc(C)cc(NC(=O)CN2C(=O)c3ccccc3C2=O)c1 | – | 5.03% (inactive)
42 | COc1cccc(Cn2c(SCc3ccc(C(=O)N4CCC(C)CC4)cc3)nc3ccncc32)c1 | 22.4 µM (active) | –
43 | Cc1[nH]n(C)c(=O)c1N=Nc1ccc(S(C)(=O)=O)cc1 | – | -19.1% (inactive)
44 | N#Cc1nc(COc2ccc(Cl)cc2)oc1N1CCCC1 | 39.8 µM (active) | –
45 | COc1ccc(C(=O)COC(=O)c2ccc([N+](=O)[O-])s2)cc1OC | – | 1.73% (inactive)
46 | O=c1[nH]n(-c2ccc([N+](=O)[O-])cc2)c(=O)c2ccccc12 | – | 20.8% (inactive)
47 | Cc1cc(-c2ccc(C)c(S(=O)(=O)N3c4ccccc4CC3C)c2)on1 (stereo not drawn) | – | 12.6% (inactive)
48 | Cc1ccc(CCNC(=O)c2ccc(CS(=O)(=O)Cc3cccc(C)c3)o2)cc1 | – | 7.63% (inactive)
49 | Cc1cc(/C=C2/SC(=O)N(CC(=O)N3CCCC3)C2=O)c(C)n1C | – | -31.3% (inactive)
50 | Cc1ccc(C(=O)NC(=S)Nc2ccccc2C)cc1 | 89.1 µM (active) | –

Row | Structure (SMILES) | Potency | activity change, negative = inhibition
51 | Nc1ccc(Nc2ccccc2)cc1 | 35.5 µM (active) | –
52 | O=C1OC(c2ccc(Cl)cc2)=N/C1=C\c1cccnc1 | – | 2.81% [at 57.1 µM] (inactive)
53 | CC(=C1C(=O)c2ccccc2C1=O)N1CCN(c2ccccn2)CC1 | – | -6.35% (inactive)
54 | Cc1ccc(CSc2nc3cccnc3n2Cc2ccc(C(=O)NC3CC3)cc2)cc1 | – | 6.32% (inactive)
55 | CCC1CCCCN1C(=O)Cn1c(=O)n(CCCCCC(=O)NCc2ccccc2)c(=O)c2sccc21 (stereo not drawn) | – | 4.84% (inactive)
56 | CCOC(=O)c1[nH]c2c(c1-c1ccccc1)C(=O)CC(c1ccc(Cl)cc1)C2 (stereo not drawn) | – | 3.42% (inactive)
57 | CCCCN(CC)CCCNC(=O)c1nn(C)c2c1CSc1ccccc1-2 | – | 5.53% (inactive)
58 | Cc1ccc2nc(N(CCN(C)C)C(=O)C3=COCCO3)sc2c1 | – | -2.02% (inactive)
59 | Cc1c(C)n(Cc2ccc(Cl)cc2)c2ccc(C(=O)NCCc3ccc(S(N)(=O)=O)cc3)cc12 | – | -19% (inactive)
60 | O=C(N/N=C/c1ccccn1)c1cccnc1 | 28.2 µM (active) | –
61 | CCOC(=O)c1cc(-c2ccccc2)n(-c2cccc(C(=O)Nc3cc(OC)cc(OC)c3)c2)c1C | – | -27.3% (inactive)
62 | NC(=O)CSc1nc2c(oc3ccccc32)c(=O)n1Cc1ccccc1 | – | 5.76% (inactive)
63 | O=C(NCc1ccccc1)c1cccc(NC(=O)N2CCSc3ncccc32)c1 | – | -15.1% (inactive)
64 | CCN(C(=O)c1sc2cc(OC)ccc2c1Cl)c1ccccc1 | – | 31% (inactive)
65 | COc1ccc(CCNC(=O)NS(=O)(=O)c2ccc(C)cc2)cc1OC | – | -5.09% (inactive)
66 | O=C(CSc1ccccc1)Nc1ccc(C(=O)Nc2cccc(O)c2)cc1 | – | 3.89% (inactive)
67 | COc1ccc(Cc2nc3ccc(C(=O)NCc4ccc(OC)cc4OC)cc3o2)cc1 | – | -18.2% (inactive)
68 | CC(=O)c1sc(N2C(=O)c3oc4ccccc4c(=O)c3C2c2ccc(C)cc2)nc1C (stereo not drawn) | – | 0.549% (inactive)
69 | CN(C(=O)CSc1nc2ccccc2n1Cc1ccccc1C#N)c1ccccc1 | – | -36.5% (inactive)
70 | Cc1nnc(SCC(=O)Nc2ccc(S(=O)(=O)Nc3ccc(Cl)nn3)cc2)s1 | 50.1 µM (active) | –
71 | Cc1ccc(Cl)cc1NC(=O)CSc1nc2ccccc2nc1Cc1ccccc1 | – | 3.46% (inactive)
72 | COc1cccc(NC(=O)C(=O)NCC(c2ccc3c(c2)OCO3)N2CCN(C)CC2)c1 (stereo not drawn) | – | 3.37% (inactive)
73 | CCn1c(=O)c(=O)n(CC)c2cc(N3CCCCC3)c(NC(=O)c3cccc(F)c3)cc21 | – | 2.52% (inactive)
74 | Cc1cccc(NC(=O)CSc2nnc(CNC(=O)c3cccc(C)c3)n2-c2ccccc2)c1 | – | -15.6% (inactive)
75 | COc1ccc(CCNC(=O)CCCn2c(=O)c3ccccc3n(Cc3ccc(C)cc3)c2=O)cc1OC | – | -3.19% (inactive)

Row | Structure (SMILES) | Potency | activity change, negative = inhibition
76 | Cc1cccnc1NC(=O)c1cccc(S(=O)(=O)N2CCN(c3ccc(F)cc3)CC2)c1 | – | -30.1% (inactive)
77 | COc1ccccc1N1CCN(C2C(=O)c3ccccc3N2C(C)=O)CC1 (stereo not drawn) | – | -23.9% (inactive)
78 | COc1ccc(Br)cc1CNC(=O)c1cc(=O)[nH]c2ccc(S(=O)(=O)N3CCCC3)cc12 | – | 0.679% (inactive)
79 | C=CCc1cc(C)ccc1OCCCn1ccnc1 | 31.6 µM (active) | –
80 | Cc1ccc(NC(=O)CCN2C(=O)c3ccccc3C2=O)cc1C | – | -0.264% (inactive)
81 | COc1ccc(C(=O)N(Cc2ccc(N(C)C)cc2)C2CCS(=O)(=O)C2)cc1 (stereo not drawn) | – | -30.6% (inactive)
82 | CCOc1ccc(Nc2ncnc3scc(-c4ccc(OC)cc4)c23)cc1 | – | -2.31% (inactive)
83 | CCn1c(C(=O)Nc2cc(Cl)ccc2C)cc2sc(Cl)cc21 | – | -0.183% (inactive)
84 | O=C(Nc1cc(C(F)(F)F)ccc1Cl)c1ccc2c(c1)CCN2S(=O)(=O)c1ccccc1 | – | -1.09% (inactive)
85 | COc1ccc(/C=C/c2noc(-c3ccccc3O)n2)cc1OC | – | 4.53% (inactive)
86 | CCc1ccc(CN(Cc2ccco2)C(=O)c2ccccc2Cl)cc1 | – | 28.6% (inactive)
87 | CS(=O)(=O)c1ccc2c(c1)SC1=NC(=O)/C(=C/c3ccco3)C(=N)N12 | 50.1 µM (active) | –
88 | O=c1oc2c(CN3CCCCC3)c(O)ccc2c2c1CCCCC2 | – | -12.4% (inactive)
89 | O=C(CSc1n[nH]c(-c2ccccc2)n1)N1CCCCC1 | – | 6.63% (inactive)
90 | COc1cc(CN(C(=O)c2ccccc2Br)c2ccccn2)cc(OC)c1OC | – | -18.4% (inactive)
91 | CC(=O)N(C1=C(Cl)C(=O)c2ccccc2C1=O)c1ccc(C(=O)O)cc1 | 28.2 µM (active) | –
92 | Cc1cccc2nc(-c3ccc(Cl)s3)c(Nc3ccc4c(c3)OCCO4)n12 | 12.6 µM (active) | –
93 | Cc1ccc(-c2noc(CSc3nnc(-c4ccc(Cl)cc4)n3C)n2)cc1 | – | -2.06% (inactive)
94 | CCCCOc1ccc(Cn2c(=O)oc3ccc(C)cc32)cc1OC | – | 71.6% (inactive)
95 | CN1C(=O)/C(=C/c2ccco2)SC1=Nc1cccc(C(=O)O)c1 | 50.1 µM (active) | –
96 | COc1ccccc1-n1c(C)nc2cc(C(=O)NCc3ccc4c(c3)OCO4)ccc21 | – | 6.25% (inactive)
97 | Cn1c(Nc2ccccc2)cc(=O)n(C)c1=O | – | 5.28% (inactive)
98 | CCOc1ccccc1C(=O)NCc1ccc2c(c1)CCN2C(=O)c1ccc(F)cc1 | – | -8.29% (inactive)
